Source: PubChem (several laboratories)
Most compounds without a hit are left out; they make up all but 4.6% or so of the library.
TIM10 inh = growth inhibitors of TIM10 yeast strain; S. cerevisiae TIM10 strain growth, BacTiter-Glo luminescence, 24 h; inhibition, % at 10 µM; actives 1.4% (n = 330,000); AID 463195;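 active = inhibition of 40% or more at the single tested concentration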;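 also: wild-type TIM10 isogenic control strain grown at permissive 25 °C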
tim10-1 inh = inhibits growth of tim10-1 mutant yeast. S. cerevisiae tim10-1 ts strain growth, BacTiter-Glo, 24 h. inhibition, % at 20 µM. actives 2.2% (n = 330,000);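 active = inhibition of at least 40%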;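 also: mutant grown at 25 °C; 0% = DMSO wells with yeast and 100% = wells holding no yeast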
tim23-1 inh = tim23-1 yeast growth inhibition; S. cerevisiae tim23-1 growth, BacTiter-Glo luminescence, 24 h; inhibition, % at 20 µM; actives 1.3% (n = 330,000); AID 463212;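 active = growth inhibition of the mutant yeast at or above 50%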;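 also: temperature-sensitive mutant grown at 25 °C; plate controls were DMSO-treated mutant yeast for no effect and medium wells lacking yeast for full effect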
V-ATPase pHluor = regulators of yeast V-ATPase proton transport | S. cerevisiae, pHLuorin cytosolic pH fluorescence | response, % at 10 µM | actives 0.37% (n = 350,000); in the data active = response mostly above about 7.3%, no sharp cut-off; inactive = mostly below about 5.4%; also: actives read high
SKKanGAS inh = inhibitors of SKKanGAS S. pyogenes growth in kanamycin (SK-promoter or general growth effect); BacTiter-Glo, 6 h; inhibition, % at 7.5 µM; actives 1.3% (n = 300,000); AID 1662;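 active = mean replicate score, as percent of positive control median, at least 50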;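 also: strain carries kanamycin resistance gene driven by streptokinase promoter and grows in 40 µg/ml kanamycin; loss of luminescence reflects streptokinase promoter inhibition or plain growth inhibition; 0% = median of DMSO wells and 100% = positive control at its reference dose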
PfHsp90 set2 = reduces growth (ATP signal) of yeast expressing P. falciparum Hsp90; inhibition, % at 9.4 µM; S. cerevisiae expressing PfHsp90, BacTiter-Glo ATP, 48 h; yeast lacking PDR1 and PDR3 efflux regulators; actives 0.32% (n = 310,000);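 active = every replicate shows inhibition above about 80%, whatever the replicate mean, limit read from the data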;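 also: 0% = DMSO neutral controls and 100% = 20 µM radicicol positive controls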
tim23-1 confirm = confirmation of tim23-1 mutant yeast growth inhibitors | S. cerevisiae tim23-1 growth, BacTiter-Glo luminescence, 24 h | actives 83% (n = 4,400) | shares compounds with tim23-1 inh | inhibition, % at 20 µM | AID 463218;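 active = inhibition above about 39% in either of two replicate wells at 20 µM, limit read from the data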;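 also: temperature-sensitive tim23-1 mutant grown at 25 °C; 0% = DMSO wells with yeast and 100% = medium wells without yeast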
* hit, by the source's call; ? = inconclusive; · = no result shown; + = active, no number.

SMILES	TIM10 inh	tim10-1 inh	tim23-1 inh	V-ATPase pHluor	SKKanGAS inh	PfHsp90 set2	tim23-1 confirm
COc1ccc(OCC(=O)Nc2cc(S(=O)(=O)N3CCCC3)ccc2Cl)cc1	-10	-8	-4	-1	·	2	·
Cc1cccc(N=Nc2cnc(N)s2)c1	22	28	52*	-2	-5	8	53*
Cc1cc2nc(C)c3c(n2n1)CCC3	-13	7	9	3	-1	11	·
Cc1ccc(S(=O)(=O)N2C(=O)[C@@H]3Cc4ccccc4CN3C2=O)cc1	14	23	51*	-1	-9	11	41*
COc1ccc(C2/C(=C(/O)c3ccc(Br)cc3)C(=O)C(=O)N2C)cc1 (stereo not drawn)	-15	-4	-10	3	-2	2	·
COc1ccc(OC)c(C(=O)COC(=O)c2ccc([N+](=O)[O-])o2)c1	21	23	55*	0	·	5	57*
COc1ccc2cc3cc(C(=O)N4CCCCC4C)oc3nc2c1 (stereo not drawn)	24	25	50*	-5	-7	4	59*
Oc1ccccc1/C=N/NC(=S)NC1CC2CCC1C2 (stereo not drawn)	5	28	66*	1	70*	-50	37
Cc1ccc([C@@H]2CC(=O)[C@@H]3CN(S(=O)(=O)c4ccccc4C)[C@H](c4ccc(Cl)cc4)C[C@@H]3N2S(=O)(=O)c2ccc(C)cc2)cc1	·	·	·	-1	·	·	·
CCn1c(N)[n+](CC(=O)Nc2ccc(SC(F)F)cc2)c2ccccc21	-7	-13	11	1	-1	-20	·
COc1ccc(C)cc1NC(=O)C(OC(=O)c1cnc(C)cn1)c1ccccc1 (stereo not drawn)	-10	4	6	1	10	9	·
COc1cc2c(c(OC)c1OC)C(c1ccccc1C)CC(=O)O2 (stereo not drawn)	5	3	55*	-1	·	5	21
CCc1nnc(NC(=O)CN2CCN(c3nc(-c4ccccc4)cs3)CC2)s1	31	37	50*	-1	0	3	41*
[O-][n+]1c2ccccc2[n+]([O-])c2cc(O)ccc21	15	25	23	-1	?	-26	·
Cc1ccc2occ(/C=N/NC(=O)c3ccccc3O)c(=O)c2c1	12	22	53*	2	-3	14	51*
O=C(N/N=C/c1ccccc1F)NC12CC3CC(CC(C3)C1)C2	14	31	41	-2	22	-6	·
O=C(O)CCC(=O)/C=C/c1ccccc1	0	32	31	-2	3	-4	·
c1ccc(-c2nc(NCc3cccs3)c3ccccc3n2)cc1	28	-4	51*	0	16	43	46*
O=C(COc1ccc(S(=O)(=O)N2CCCC2)cc1)Nc1ccc(F)cc1	17	14	28	-2	-8	6	·
CC1(C)OC(=O)C(=Cc2ccc[nH]2)C(=O)O1	5	12	76*	-3	-2	12	53*
O=C(/C=C/c1c[nH]c2ccccc12)c1cccc2ccccc12	37	25	54*	-1	28	4	62*
COCCOC(=O)C1=C(C)N(c2ccccc2)C(=S)NC1c1ccccc1C(F)(F)F (stereo not drawn)	8	23	27	5	13	33	·
Oc1ccc(/C=N/Nc2cccc3cccnc23)c(O)c1	19	-4	58*	-4	6	-1	57*
FC(F)(F)c1ccccc1/C=N/n1c(COc2ccccc2)n[nH]c1=S	24	26	50*	5	8	20	37
Cc1nc2c(N)nn(C)c2nc1C	·	·	·	1	·	·	·
SMILES	TIM10 inh	tim10-1 inh	tim23-1 inh	V-ATPase pHluor	SKKanGAS inh	PfHsp90 set2	tim23-1 confirm
C=CCOC(=O)C1=C[C@H](c2ccc(Br)cc2)C[C@H](OCc2ccc(CO)cc2)O1	0	19	25	-3	12	12	·
CCOC(=O)C(=O)Nc1nccs1	11	14	6	0	8	9	·
CCN(CC(=O)Nc1cc(OC)ccc1OC)Cc1nc2ccccc2c(=O)[nH]1	3	15	14	4	-3	-45	·
CC1(C)CC2CC(C)(CN2C(=O)c2cc(-c3ccc(O)cc3)on2)C1 (stereo not drawn)	-6	-36	53*	-6	34	17	48*
CC(C)(C)NC(=O)C12CCC(C)(c3nc4ccccc4nc31)C2(C)C (stereo not drawn)	38	39	53*	0	4	·	37
Cc1ccc(-n2c(-c3ccccc3)c[n+]3c2CCC3)cc1	-1	-9	4	-2	-2	0	·
COc1cc(CN2CCN(c3cccc(C)c3C)CC2)cc(Br)c1O	21	26	55*	-2	3	·	45*
O=C(OCc1nnc(-c2cccs2)o1)C1=NN(c2ccccc2)C(=O)CC1	5	12	20	-2	·	-9	·
CC1CC(C)CN(C(=O)CSc2ncnc3sccc23)C1 (stereo not drawn)	2	16	31	-3	·	0	·
CC1CCc2c(c3ccccc3n2C(=O)CCl)C1 (stereo not drawn)	31	39	69*	-2	-5	10	56*
COC(=O)N/N=C/c1ccc(-c2cc(Cl)cc(Cl)c2)o1	35	34	57*	3	-3	-43	62*
COc1ccc(OC)c(C(=O)COC(=O)c2cc(C)oc2C)c1	26	23	16	2	-7	-6	·
c1ccc(Nc2nc(-c3cccs3)cs2)nc1	29	17	57*	-2	-2	-13	34
Cc1ccc(S(=O)(=O)N2[C@@H](c3ccc(C(C)(C)C)cc3)C(C(=O)O)=CC[C@H]2c2ccc(Cl)c(Cl)c2)cc1	33	-20	63*	1	·	-25	-29
O=C(Nc1ccc(N2CCN(Cc3ccccc3F)CC2)cc1)c1ccc([N+](=O)[O-])o1	12	39	56*	1	5	13	41*
CC[C@@H](C(=O)[C@@H](C)[C@@H](O)[C@H](C)[C@@H]1O[C@@H]([C@@H](CC)C(=O)O)CC[C@@H]1C)[C@H]1O[C@]2(C=C[C@@H](O)[C@]3(CC[C@@](C)([C@H]4CC[C@](O)(CC)[C@H](C)O4)O3)O2)[C@H](C)C[C@@H]1C	·	·	·	-3	·	-79	·
COc1ccc(OC)c2c1sc(=NC(=O)C(C)C)n2C	24	31	53*	1	3	8	47*
CCOC(=O)CN1C(=O)/C(=C/c2ccccc2Br)Oc2ccccc21	-14	3	5	3	6	5	·
Cc1ccc(S(=O)(=O)N2[C@@H](c3ccc(C(C)(C)C)cc3)C(C(=O)O)=CC[C@H]2c2cccc(Cl)c2)cc1	20	19	53*	-1	·	-6	44*
CC(=O)[C@@]1(O)[C@H](C)CC2C3CC=C4CC(OP(=O)(O)O)CC[C@]4(C)C3CC[C@@]21C (stereo partly drawn)	8	3	14	-3	0	-11	·
